Screening results as filed in PubChem.
Compounds with a hit are over-represented: about 8.8% of the library has one in this group of screens.
LMNA splice mod: LMNA splicing modulation. HeLa LMNA splicing GFP/RFP minigene ratio, 48 h. Potency, µM (series often up to 46.1 µM), for inactives: at the top dose ratio change, negative = inhibition, hits mostly inhibitors. 200,000 tested, 0.01% active; active = well fitted inhibition curve with a large enough effect in the signal ratio, with a control signal flat, not every such curve was filed as active; inconclusive = small, poorly fitted or top-dose-only effect, or effect the other way, or a change in a side signal; the % refers to the signal ratio; also: % is scaled to controls: 0 for no effect and ±100 for the full control effect
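S3 HeLa cells stably expressing lamin A-EGFP splicing minigene plus DsRed2, 600 cells/well, 48 h compound exposure at 37C. Laser-scanning cytometry; analysed as GFP (500-530 nm)/RFP (575-640 nm) total intensity ratio; 0.5% DMSO vehicle.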
HttQ103 aggreg: inhibitors of mutant huntingtin aggregate formation in PC12 cells | Potency, µM (titrated, usually from 46.1 µM), inactives show top-dose activity change, negative = inhibition, most hits filed as inhibitors | 220,000 tested, 1.1% active | AID 1688 | PC12 HttQ103-GFP aggregates, Acumen cytometry, 40 h; active = well fitted curve in the direction sought with a large enough effect; inconclusive = small, poorly fitted or top-dose-only effect, or another doubt; inactive = no such curve, though single readings can be large; an effect the other way counts as inactive or inconclusive; also: % is scaled to controls: 0 for no effect and ±100 for the full control effect; nearly all actives have a fitted effect of over 60% in size
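Quantitative HTS on tebufenozide-induced (100 nM) PC12 cells stably expressing polyQ103 Huntingtin exon 1–GFP. Reduction of bright GFP aggregates, detected by laser scanning cytometry after lysis, identified actives across the titration.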
HPGD inh: inhibitors of human 15-hydroxyprostaglandin dehydrogenase (HPGD) | purified HPGD, NADH fluorescence kinetic, PGE2 substrate | AID 894 | Potency, µM, for inactives: at the highest dose activity change, negative = inhibition, usual class: inhibitors | 150,000 tested, 4.3% active | P15428; also: % is scaled to controls: 0 for no effect and ±100 for the full control effect
Target sequence (P15428 whole entry, looked up): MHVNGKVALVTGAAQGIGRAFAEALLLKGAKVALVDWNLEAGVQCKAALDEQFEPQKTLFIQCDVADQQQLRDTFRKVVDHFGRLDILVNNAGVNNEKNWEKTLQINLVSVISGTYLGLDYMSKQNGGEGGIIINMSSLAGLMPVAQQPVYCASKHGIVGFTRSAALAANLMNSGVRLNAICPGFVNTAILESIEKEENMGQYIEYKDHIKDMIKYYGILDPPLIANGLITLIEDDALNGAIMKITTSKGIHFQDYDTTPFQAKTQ
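20 nM HPGD preincubated 15 min at room temperature with compound in 50 mM Tris-HCl pH 8, 0.01% Tween 20. Started with 1 mM NAD+ and 30 uM prostaglandin E2; NADH fluorescence (360/450 nm) read 5 times over 30-s intervals, last minus first.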
ALDH1A1 block: ALDH1A1 (human) enzyme inhibition; Purified ALDH1A1, NADH fluorescence, propionaldehyde substrate; 220,000 tested, 7.3% active; Potency, µM (top dose mostly 75.3 µM), for the others: top-dose activity, negative = inhibition, usual class: inhibitors;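 also: plate controls were no enzyme wells and a reference inhibitor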
Target sequence (P00352 whole entry, looked up): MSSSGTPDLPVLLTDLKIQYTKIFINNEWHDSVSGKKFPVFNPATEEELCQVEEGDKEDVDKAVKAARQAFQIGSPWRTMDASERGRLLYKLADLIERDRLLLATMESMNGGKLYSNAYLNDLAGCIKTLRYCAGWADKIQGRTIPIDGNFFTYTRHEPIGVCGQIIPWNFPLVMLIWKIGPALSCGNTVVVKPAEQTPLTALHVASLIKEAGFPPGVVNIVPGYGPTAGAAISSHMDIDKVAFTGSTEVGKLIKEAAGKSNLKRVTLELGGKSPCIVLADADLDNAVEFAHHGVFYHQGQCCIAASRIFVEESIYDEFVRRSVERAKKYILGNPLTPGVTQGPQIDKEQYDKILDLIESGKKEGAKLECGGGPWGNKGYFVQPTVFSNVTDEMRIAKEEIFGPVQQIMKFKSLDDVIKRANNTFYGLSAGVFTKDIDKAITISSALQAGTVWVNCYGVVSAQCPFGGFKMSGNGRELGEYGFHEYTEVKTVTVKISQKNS
HTT ATP protect: protects HTT-Q103 PC12 cells, measured by ATP; 230,000 tested, 0.14% active; Potency, µM (series often up to 56.4 µM), inactives show cytoprotection (ATP increase), hits mostly activators; AID 1471; PC12 HTT-Q103 induced, cytoprotection, ATP luminescence, 40 h; active = well fitted curve in the direction sought with a large enough effect; inconclusive = small, poorly fitted or top-dose-only effect, or another doubt; inactive = no such curve, though single readings can be large; an effect the other way counts as inactive or inconclusive; also: % of control where 0% means no effect; nearly all actives have a fitted effect of over 45% in size
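PC12 cells with ecdysone-inducible HTT exon 1 Q103-GFP, induced with 100 nM tebufenozide and co-treated with library compounds in a dose series (1536-well, 1500 cells/well). Cytoprotection read as ATP content by ATPlite luminescence.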
Starred values were filed as active, the others as inactive; ? = inconclusive; . = no result given; [ ] = another dose, or the depositor's remark. Unless noted, calls follow the shape of the dose curve; as a rule, active = well fitted inhibition curve with a large enough effect (not every such curve was filed as active); inconclusive = small, poorly fitted or top-dose-only effect, or another doubt; inactive = no such curve, though single readings can be large or run the other way. Potency is read from the fitted curve at half-maximal effect.

SMILES	LMNA splice mod	HttQ103 aggreg	HPGD inh	ALDH1A1 block	HTT ATP protect
Cc1sc(NC(=O)c2sc3nc4c(C)cccc4cc3c2N)c(C#N)c1C	1%	?	7.1µM*	2.8µM*	-68%
CCc1nnc(NC(=O)CSc2nc(-c3ccc(F)cc3)cc(-c3ccccc3)c2C#N)s1	-16%	-18%	.	10µM*	-5%[10 µM]
Cn1cc(CN2CCc3c([nH]c4ccccc34)C2C(C)(C)C)cn1 (configuration not stated)	.	6%[9.22 µM]	.	-3%	-7%[10 µM]
CCOC(=O)c1cccc(NC(=O)C2Cc3ccccc3N2C(=O)c2ccccc2)c1 (configuration not stated)	20%[46 µM]	.	.	.	.
COc1cccc2c1C(=O)C=C(C)C2=O	?	14µM*	-5%	?	9%[0.074 µM]
Cc1cc2c(n1-c1ccc(C(=O)NCc3ccccc3Cl)cc1)CCCC2	-5%[46 µM]	.	.	.	.
O=C1OC(=O)c2ccccc21	.	.	-5%	-14%	3%
O=C(Cc1n[nH]c(=O)c2ccccc12)Nc1cccc(S(=O)(=O)N2CCCC2)c1	.	15%[9.22 µM]	.	.	21%[10 µM]
CC(C)CN1CC[C@@]2(CCCN(S(=O)(=O)c3ccccc3)C2)C1	.	.	-1%	-4%	?
COc1cc(CNc2ccc(NC(C)=O)cc2)ccc1OCc1ccccc1C	.	-23%	.	?	?
N#C/C(=C\c1c[nH]c2ccccc12)C(=O)c1ccc(O)c(O)c1	?	.	3.5µM*	?	9%[1.9 µM]
O=C(CN1C2=NCCCN2c2ccccc21)c1cccc(Br)c1	-5%	4µM*	-8%	?	-97%[10 µM]
O=C(COc1ccc(F)cc1)NC1CC(=O)N(c2ccc3c(c2)OCCO3)C1 (configuration not stated)	7%[46 µM]	.	.	.	.
Cc1ccccc1CNC(=O)C1=Cc2ccccc2OC1	2%[46 µM]	.	.	.	.
Cn1nnc2cc(C(=O)N3CCSCC3)ccc21	7%	-2%	1.6µM*	6%	3%
O=[N+]([O-])c1cccc(S(=O)(=O)NCCNS(=O)(=O)c2cccc([N+](=O)[O-])c2)c1	.	-97%	.	.	?
COc1ccc(S(=O)(=O)Nc2ccc(-n3cccc3)cc2)cc1	.	-10%	.	?	-14%
O=c1cc(N2CCCCC2)c(-c2ccccc2)nn1Cc1ccc(Cl)cc1Cl	?	?	-22%	?	-108%
CC(=O)Oc1ccc(-n2c(=O)c3ccccc3c3ccccc3c2=O)cc1	1%[46 µM]	.	.	-5%	.
COC(=O)c1ccc(NC(=O)C2C3C=CC(O3)C2C(=O)O)cc1 (configuration not stated)	-8%	2%	-18%	4.5µM*	6%[10 µM]
CC(=O)c1sc(NC(=O)COc2ccc(Cl)cc2C)nc1C	.	-10%[9.22 µM]	.	.	-1%[10 µM]
CC(C)OC(=O)c1ccc(COC(=O)c2cccc(-c3nnc(-c4ccccc4)o3)c2)cc1	-13%	-1%	-29%	-5%	29%[10 µM]
O=C(OCC(=O)c1cccs1)c1ccc(NC(=O)c2ccco2)cc1	8%	5%	-30%	18µM*	-7%
O=C(NNc1ccc(O)cc1)c1ccc(Br)cc1	.	-6%	.	7.1µM*	-44%
CC(C)(C)C(=O)Nc1nc2c(s1)CN(Cc1ccccc1)CC2	-27%[46 µM]	-11%	.	32µM*	-9%
SMILES	LMNA splice mod	HttQ103 aggreg	HPGD inh	ALDH1A1 block	HTT ATP protect
Cc1[nH]n(C(N)=S)c(=O)c1N=Nc1ccc(S(=O)(=O)N2CCCCCC2)cc1	8%	-13%	16µM*	11µM*	-1%
CN(C)c1ccc(/C=N\NC(=O)c2csnn2)cc1	-7%	9%	-17%	1µM*	-44%
CC(CNC(=O)Cn1c(-c2cccs2)cc2ccccc21)c1ccccc1 (configuration not stated)	-19%[46 µM]	.	.	.	.
CC(C)C(NC(=O)CSCc1ccc([N+](=O)[O-])cc1)C(C)C	?	?	10µM*	-10%	-13%[10 µM]
O=C(/C=C/c1ccco1)Nc1sc2c(c1C(=O)O)CCC2	-3%	?	-18%	4%	-48%
Cc1c(-c2nnc(SCC(=O)Nc3ccc(Cl)cc3)o2)nnn1-c1ccc(F)cc1	9%[46 µM]	.	.	.	.
C=CCOC(=O)N[C@H](c1cccc(C(F)(F)F)c1)C(C(C)=O)C(C)=O	.	.	-19%	10%	20%
CCNc1ncc2ncc(=O)n(CCOC)c2n1	-5%	.	.	?	6%
CC1(C)CC(=O)C(C=Nc2ccc3[nH]ncc3c2)=C(O)C1	-2%	5%	-24%	?	-16%
O=C(NCc1cccnc1)c1ccc(-c2cc(Cl)ccc2Cl)o1	.	8%[9.22 µM]	.	7.1µM*	-10%[10 µM]
COc1ccc(C(=O)N2CCC3(CCCN(Cc4cc(C(F)(F)F)cc(C(F)(F)F)c4)C3)CC2)cc1	.	.	-4%	-4%	-6%
O=C(CSc1nc(-c2ccccc2)cs1)NC(=O)NCc1ccco1	?	18%	-19%	?	1%[10 µM]
CC(C)CCN1CN(S(=O)(=O)c2cccs2)c2nc3ccccc3nc21	2%	-3%	-7%	28µM*	-2%
CNC(=S)N1N=C(c2ccc(Br)cc2)CC1c1ccc(OC)cc1 (configuration not stated)	?	13%	35µM*	7.1µM*	14%[10 µM]
NS(=O)(=O)c1ccc(CCNC(=O)CCC2COc3ccccc3O2)cc1 (configuration not stated)	-10%	-1%	-9%	10%	-12%[10 µM]
Cc1ccc(C)c(N2CCN(C(=O)c3cnn(-c4ccccc4Cl)c3C3CCN(C(=O)OC(C)(C)C)CC3)CC2)c1	-20%[46 µM]	.	.	.	.
Cc1ccc(-c2ccc(/C=C3\C(=O)ON=C3c3ccccc3)o2)c([N+](=O)[O-])c1	?	-16%	1.3µM*	8.9µM*	-35%
O=C(c1ccccc1)N1CCCc2ccccc21	-9%	11%	-15%	-7%	6%[10 µM]
CCC(C)C(=O)OC1CC(C)C=C2C=CC(C)C(CCC3CC(O)CC(=O)O3)C21 (configuration not stated)	-5%	.	-1%	-10%	.
O=C1NCCCN1Cc1ccc(F)cc1Cl	-2%	6%	-20%	4.5µM*	-12%[0.074 µM]
O=c1c(Cl)c(Cl)cnn1Cc1ccccc1Cl	?	15%	-14%	7%	5%[0.074 µM]
CCOC(=O)c1c(NC(=O)C(Sc2ccccc2)c2ccccc2)sc(C(N)=O)c1C (configuration not stated)	13%	-17%	28µM*	14µM*	-17%
C[C@](N)(C(=O)O)c1ccc(-c2nn[nH]n2)cc1	.	.	26%	16µM*	8%
O=[N+]([O-])c1ccc(/C=N/n2cnc3ccccc32)s1	?	16µM*	-7%	-3%	.
COc1cccc(C(=O)Nc2ccc(NC(C)=O)cc2)c1	6%	-8%	-5%	-2%	-22%
CO[C@@H]1COC(=O)[C@H](C)NC(=O)[C@@H](C)COC(=O)CCC[C@H]1C	.	.	.	-1%[13.5 µM]	-15%[10 µM]
COc1ccc(C(=O)CSc2nnc(CNc3ccc(C)cc3C)n2Cc2ccco2)cc1	?	-16%	?	7.1µM*	-10%
O=C(NCCCn1ccnc1)c1cccc(S(=O)(=O)Nc2ccccc2F)c1	-1%	-8%	2%	-5%	-2%[10 µM]
